Reference: the antibiotic and cytotoxicity screens of Wong et al. (2023)
Among all 39,000 compounds or so, about 3,300 (8.5%) were called active. The sample as a whole holds a higher share of actives than the screen did.

System: HepG2
Assay: cytotoxicity call (relative viability < 0.9)
Conditions: 10 µM

Row | SMILES | cytotoxicity call
1 | COc1ccc(NC(=O)Nc2ccc3c(c2)C(=O)N([C@@H](C)CO)C[C@H](C)[C@H](CN(C)C(=O)Nc2cccc4ccccc24)O3)cc1 | active
2 | C[C@@H]1CCCCO[C@H](CN(C)C(=O)Nc2ccccc2)[C@@H](C)CN([C@@H](C)CO)C(=O)c2cc(NC(=O)c3ccccc3)ccc2O1 | inactive
3 | C[C@H]1CCCCO[C@@H](CN(C)C(=O)Nc2ccc(F)cc2)[C@@H](C)CN([C@@H](C)CO)C(=O)c2cc(NS(=O)(=O)c3ccccc3)ccc2O1 | inactive
4 | CS(=O)(=O)OCCCCOS(C)(=O)=O [listing 2 of 2 here] | inactive
5 | Cc1cc(C(=O)Nc2cccc3c2O[C@H](CN(C)Cc2ccc(C(=O)O)cc2)[C@H](C)CN([C@@H](C)CO)C3=O)n(C)n1 | inactive
6 | CO[C@@H]1CN(C)C(=O)c2cc(NS(=O)(=O)CC(F)(F)F)ccc2OC[C@H](C)N(C(=O)c2ccc3c(c2)OCO3)C[C@@H]1C | inactive
7 | CC(C)NC(=O)Nc1cccc2c1O[C@H](CN(C)S(=O)(=O)c1ccc(Cl)cc1)[C@@H](C)CN([C@@H](C)CO)C2=O | inactive
8 | C[C@H](CO)N1C[C@H](C)[C@@H](CN(C)C(=O)CCC(F)(F)F)OCc2ccccc2-c2c(n(C)c3ccccc23)C1=O | inactive
9 | O=C(CCCN1CCC(O)(c2ccc(Br)cc2)CC1)c1ccc(F)cc1 | active
10 | C[C@@H]1CN([C@H](C)CO)C(=O)c2cc(NC(=O)NC3CCCCC3)ccc2O[C@@H]1CN(C)Cc1ccc(Oc2ccccc2)cc1 | active
11 | C[C@H]1CN([C@@H](C)CO)C(=O)Cc2cc(NC(=O)Nc3ccc(C(F)(F)F)cc3)ccc2O[C@@H]1CN(C)CC1CCCCC1 | inactive
12 | C[C@@H]1CCCCO[C@@H](CN(C)CC2CC2)[C@@H](C)CN([C@H](C)CO)C(=O)c2cc(NC(=O)Nc3ccc(F)cc3)ccc2O1 | inactive
13 | Cc1cn2c(=O)c(C(=O)O)cnc2s1 | inactive
14 | CNC[C@@H]1OCCCC[C@H](C)Oc2ccc(NC(=O)Nc3ccc(C(F)(F)F)cc3)cc2C(=O)N([C@@H](C)CO)C[C@@H]1C | inactive
15 | C[C@@H]1CN([C@@H](C)CO)C(=O)c2cc(NC(=O)Nc3ccccc3)ccc2O[C@@H](C)CCCCO[C@H]1CN(C)C(=O)CCC(F)(F)F | inactive
16 | C[C@@H]1CN([C@H](C)CO)C(=O)CCCn2nncc2CO[C@@H]1CN(C)S(=O)(=O)c1cccc(C#N)c1 | inactive
17 | Clc1ccc(-c2cnc3ccc(-c4ccccc4)cn23)cc1 | inactive
18 | C[C@H](O)[C@H](O)[C@@H](O)[C@@H](O)/C=N/NC(=O)c1ccccn1 | inactive
19 | Fc1ccccc1-c1nc2ccn(Cc3ccc(-c4ccc(C(F)(F)F)cc4C(F)(F)F)nn3)cc-2n1 | active
20 | C[C@@H]1CN([C@@H](C)CO)C(=O)c2cc(NS(=O)(=O)c3ccc(Cl)cc3)ccc2O[C@@H](C)CCCCO[C@@H]1CN(C)Cc1ccccc1 | active
21 | O=[N+]([O-])c1ccc(/C=C/CN(C/C=C/c2ccc([N+](=O)[O-])cc2)CCCCNS(=O)(=O)c2cccc3cnccc23)cc1 | inactive
22 | Cc1noc(C)c1S(=O)(=O)N(C)C[C@H]1Oc2ccc(NC(=O)C3CCCCC3)cc2CC(=O)N([C@H](C)CO)C[C@H]1C | inactive
23 | O=C(CCCCCC(=O)Nc1ccccc1O)N/N=C/[C@H](O)[C@@H](O)[C@@H](O)[C@H](O)C(=O)O | inactive
24 | Cc1noc(C)c1S(=O)(=O)N(C)C[C@H]1Oc2ccc(NS(=O)(=O)c3ccc(F)cc3)cc2CC(=O)N([C@@H](C)CO)C[C@H]1C | inactive
25 | Cc1ccc(OC(=O)N(C)C[C@@H]2OCc3ccccc3-c3ccccc3C(=O)N([C@H](C)CO)C[C@H]2C)cc1 | inactive

Row | SMILES | cytotoxicity call
26 | CC(C)NC(=O)N(C)C[C@H]1Oc2cc(C#Cc3cccc(F)c3)ccc2S(=O)(=O)N([C@@H](C)CO)C[C@H]1C | inactive
27 | CN(C)CC(=O)N1CC(=O)N2[C@H](CO)[C@H](c3ccc(C#Cc4cccnc4)cc3)[C@@H]2C1 | inactive
28 | NC(Cc1ccc(O)c(O)c1)C(=O)O (stereo not given) | active
29 | C[C@H](CO)N1C[C@H](C)[C@@H](CN(C)C(=O)Nc2cccc3ccccc23)OCCCC[C@H](C)Oc2ccc(NC(=O)c3ccncc3)cc2C1=O | inactive
30 | C[C@H]1CN([C@@H](C)CO)C(=O)CCCn2nncc2CO[C@@H]1CN(C)C(=O)c1cc(-c2ccccc2)on1 | inactive
31 | C[C@@H]1CCCCO[C@H](CN(C)Cc2ccc(Cl)c(Cl)c2)[C@@H](C)CN([C@H](C)CO)C(=O)c2cc(NC(=O)Nc3ccc(F)cc3)ccc2O1 | active
32 | C[C@H]1CN([C@@H](C)CO)C(=O)c2cc(NC(=O)Nc3cccc4ccccc34)ccc2O[C@@H]1CN(C)Cc1ccc2c(c1)OCO2 | inactive
33 | CNC(=O)CN1CCO[C@H]2CN(C(=O)C(C)C)C[C@@H]21 | inactive
34 | C[C@H]1CN([C@@H](C)CO)C(=O)Cc2cc(NC(=O)Nc3ccc(F)cc3)ccc2O[C@H]1CN(C)S(=O)(=O)c1ccc(Oc2ccccc2)cc1 | active
35 | Cc1ccc(S(=O)(=O)N(C)C[C@@H]2Oc3ccc(NC(=O)Nc4cccc5ccccc45)cc3CC(=O)N([C@@H](C)CO)C[C@H]2C)cc1 | inactive
36 | Cc1ccc(S(=O)(=O)Nc2ccc3c(c2)C(=O)N([C@H](C)CO)C[C@@H](C)[C@@H](CN(C)Cc2ccc(C(F)(F)F)cc2)OCCCC[C@H](C)O3)cc1 | active
37 | Cc1ccc(S(=O)(=O)N2C[C@H](O)COC[C@H]3O[C@@H](CC(=O)NCc4ccc(Cl)c(Cl)c4)CC[C@@H]32)cc1 | active
38 | C[C@H]1CN([C@@H](C)CO)C(=O)Cc2cc(NC(=O)c3ccncc3)ccc2O[C@H]1CN(C)S(=O)(=O)c1ccc(Cl)cc1 | inactive
39 | C[C@H]1CN([C@@H](C)CO)C(=O)c2cccc(NS(=O)(=O)c3cccs3)c2O[C@H]1CN(C)Cc1ccc(Oc2ccccc2)cc1 | inactive
40 | COc1ccc(S(=O)(=O)Nc2ccc3c(c2)C(=O)N([C@@H](C)CO)C[C@H](C)[C@H](CN(C)C(=O)NC(C)C)O3)cc1 | inactive
41 | C[C@H](CO)N1C[C@H](C)[C@@H](CN(C)C(=O)Nc2ccc3c(c2)OCO3)OCc2ccccc2-c2c(n(C)c3ccccc23)C1=O | inactive
42 | C[C@H]1CN([C@@H](C)CO)C(=O)c2cc(NC(=O)CCC(F)(F)F)ccc2O[C@H]1CN(C)Cc1ccc(Cl)c(Cl)c1 | inactive
43 | C[C@@H]1CCCCO[C@H](CN(C)CC2CCCCC2)[C@@H](C)CN([C@H](C)CO)C(=O)c2cc(NC(=O)Nc3ccc(F)cc3)ccc2O1 | inactive
44 | CS(=O)(=O)OCCCCOS(C)(=O)=O [listing 1 of 2 here] | inactive
45 | C[C@@H]1CN([C@H](C)CO)S(=O)(=O)c2ccc(C#CC3CC3)cc2O[C@H]1CN(C)C(=O)C1CCCCC1 | inactive
46 | Clc1ccc(/C=C/C2=Nc3cccc4cccc(c34)N2)cc1 | inactive
47 | Cc1cccc(C)c1Nc1nc2c(C)cc(C)c(C)c2s1 | inactive
48 | Cc1noc(C)c1S(=O)(=O)Nc1ccc2c(c1)CC(=O)N([C@H](C)CO)C[C@H](C)[C@H](CN(C)S(=O)(=O)c1ccc(Cl)cc1)O2 | inactive
49 | CN1CCN(C(=O)C[C@@H]2CC[C@H]3[C@@H](COC[C@@H](O)CN3C(=O)C3CC3)O2)CC1 | inactive
50 | C[C@H]1CN([C@@H](C)CO)C(=O)Cc2cc(NS(=O)(=O)c3ccc(Cl)cc3)ccc2O[C@H]1CN(C)C(=O)Nc1cccc2ccccc12 | inactive

Row | SMILES | cytotoxicity call
51 | C[C@@H]1CCCCO[C@@H](CN(C)Cc2ccc(Cl)c(Cl)c2)[C@@H](C)CN([C@@H](C)CO)C(=O)c2cc(NC(=O)Nc3ccc(F)cc3)ccc2O1 | active
52 | COc1ccc2c3c([nH]c2c1)[C@@H](CO)N(C[C@]13CCN(CC1)C(=O)Nc1cccc(c1)F)C(=O)c1ccc(cc1)F | inactive
53 | CCN(CC)CCOc1ccc(C(=C(Cl)c2ccccc2)c2ccccc2)cc1.O=C(O)CC(O)(CC(=O)O)C(=O)O | active
54 | Cc1cccnc1[C@@H](NC(=O)C1CCN(Cc2ccc(Oc3ccccc3)cc2)CC1)c1ccc(F)cc1 | inactive
55 | COc1ccc(CN(C)C[C@H]2OCCCC[C@@H](C)Oc3ccc(NC(=O)C4CCCCC4)cc3C(=O)N([C@@H](C)CO)C[C@H]2C)cc1 | inactive
56 | CCS(=O)(=O)N1CC[C@]2(CC1)CN([C@@H](CO)c1[nH]c3cc(ccc3c12)OC)C(=O)Cc1ccccn1 | inactive
57 | C[C@@H]1CCCCO[C@H](CN(C)CC2CC2)[C@@H](C)CN([C@H](C)CO)C(=O)c2cc(NC(=O)Nc3ccccc3)ccc2O1 | inactive
58 | CC(C)N1CCN(c2ccc(OCC3COC(Cn4cncn4)(c4ccc(Cl)cc4Cl)O3)cc2)CC1 (stereo not given) | inactive
59 | Cc1ccc(S(=O)(=O)N(C)C[C@@H]2OCCCC[C@H](C)Oc3ccc(NC(=O)c4ccccc4)cc3C(=O)N([C@H](C)CO)C[C@@H]2C)cc1 | inactive
60 | C[C@H](CO)N1C[C@H](C)[C@H](CN(C)C(=O)Nc2ccnc(N3CCOCC3)c2)OCc2cnnn2CCCC1=O | inactive
61 | Cc1cc(C(=O)O)cc(S(N)(=O)=O)c1 | active
62 | COc1ccc(NC(=O)Nc2ccc3c(c2)CC(=O)N([C@@H](C)CO)C[C@H](C)[C@@H](CN(C)Cc2ccc(Oc4ccccc4)cc2)O3)cc1 | inactive
63 | COc1ccc(NC(=O)N(C)C[C@@H]2Oc3ccc(NS(C)(=O)=O)cc3CC(=O)N([C@H](C)CO)C[C@@H]2C)cc1 | inactive
64 | CCCc1cc(C)[nH]c(=O)c1CNC(=O)c1cc(-c2ccc(N3CCN(C(C)C)CC3)nc2)cc2c1cnn2C(C)C | active
65 | Cc1noc(C)c1NC(=O)Nc1ccc2c(c1)C(=O)N([C@@H](C)CO)C[C@H](C)[C@@H](CN(C)Cc1ccccc1)OCCCC[C@H](C)O2 | inactive
66 | COc1ccc(NC(=O)Nc2ccc3c(c2)CC(=O)N([C@@H](C)CO)C[C@@H](C)[C@@H](CN(C)Cc2ccc(C(F)(F)F)cc2)O3)cc1 | active
67 | C[C@H]1CN([C@@H](C)CO)C(=O)CCCn2cc(nn2)CO[C@@H]1CN(C)S(=O)(=O)c1ccc(-n2cccn2)cc1 | inactive
68 | COc1ccc(NC(=O)Nc2ccc3c(c2)C(=O)N([C@H](C)CO)C[C@@H](C)[C@@H](CN(C)S(=O)(=O)c2cccs2)OCCCC[C@H](C)O3)cc1 | inactive
69 | COc1ccc(S(=O)(=O)N(C)C[C@@H]2OCCCC[C@H](C)Oc3ccc(NC(=O)NC4CCCCC4)cc3C(=O)N([C@@H](C)CO)C[C@@H]2C)cc1 | inactive
70 | C[C@H](CO)N1C[C@H](C)[C@@H](CN(C)Cc2ccc(C(F)(F)F)cc2)OCCCC[C@H](C)Oc2ccc(NS(=O)(=O)c3ccc(Cl)cc3)cc2C1=O | inactive
71 | C[C@@H]1CN([C@H](C)CO)C(=O)c2cc(NC(=O)Nc3ccc(F)cc3)ccc2O[C@@H]1CN(C)Cc1ccc(Cl)c(Cl)c1 | inactive
72 | COc1cccc(NC(=O)N(C)C[C@@H]2Oc3ncc(C#Cc4ccncc4)cc3C(=O)N([C@@H](C)CO)C[C@@H]2C)c1 | inactive
73 | COc1ccc(NC(=O)N(C)C[C@H]2OCCCC[C@H](C)Oc3ccc(NC(=O)Cc4ccccc4)cc3C(=O)N([C@@H](C)CO)C[C@H]2C)cc1 | inactive
74 | CC1(C)NC(=O)N(c2ccc([N+](=O)[O-])c(C(F)(F)F)c2)C1=O | inactive
75 | C[C@H]1CN([C@@H](C)CO)C(=O)c2cc(NC(=O)NC3CCCCC3)ccc2O[C@H]1CN(C)Cc1ccc(-c2ccccc2)cc1 | inactive
